The text below walks through data of PubChem BioAssay (NCI).

Molecules are shown by their SMILES. This is part of a sample that, as a whole, favours compounds with a hit. Of some 83,000 tested, about 20% had one in any assay.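 Negative percent growth values reflect cell death: -40 means 40% of the cells present at the start died, and -100 means all died.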 Values without a mark were called inactive. The source made the active and inactive calls. How the source made its calls: active means growth percent below 10; inactive means the rest.

What all share (assay): NCI-60 one-dose screen, 48 h (100 = growth as untreated, 0 = no growth, -100 = all killed)
For one assay, the system named is HCT-15 colon. Conditions: 10 µM unless noted.
For another assay, the system named is SNB-75 CNS. Conditions: 10 µM.
In the next assay the test system is SNB-19 CNS. Conditions: 10 µM unless noted.
The next assay relates to U251 CNS. Conditions: 10 µM unless noted.
The next assay deals with PC-3 prostate. The following applies: 10 µM unless noted.
For a further assay, the system named is SK-MEL-5 melanoma. Conditions: 10 µM unless noted.
Another assay concerns UACC-62 melanoma. The following applies: 10 µM unless noted.
The next assay concerns LOX IMVI melanoma. The following applies: 10 µM unless noted.
The subject of a further assay is SK-MEL-28 melanoma. Conditions: 10 µM unless noted.
Another assay concerns SK-MEL-2 melanoma. The following applies: 10 µM unless noted.
A further assay deals with EKVX NSCLC. The following applies: 10 µM unless noted.
For the next assay, the system named is SN12C renal. Conditions: 10 µM unless noted.
The subject of the next assay is UO-31 renal. The following applies: 10 µM unless noted.
The subject of a further assay is TK-10 renal. The following applies: 10 µM unless noted.
The next assay concerns ACHN renal. The following applies: 10 µM unless noted.
Another assay concerns CAKI-1 renal. Conditions: 10 µM unless noted.
The subject of a further assay is A498 renal. Conditions: 10 µM unless noted.
The test system of another assay is CCRF-CEM leukemia. Conditions: 10 µM unless noted.
Another assay relates to MOLT-4 leukemia. Conditions: 10 µM unless noted.
In another assay the test system is HT29 colon. Conditions: 10 µM unless noted.

For the molecule `O=[N+]([O-])c1ccc(OCCCOc2ccccc2)cc1`, the growth with HCT-15 colon is 99.4%; in the assay with SNB-75 CNS, 97.2%; in the assay with SNB-19 CNS it was 105%; in the assay on U251 CNS it was 90.7%; in the assay on PC-3 prostate it was 94.3%; with SK-MEL-5 melanoma, 105%. The growth with UACC-62 melanoma was 93.7%; with LOX IMVI melanoma, 97.6%; in the assay on SK-MEL-28 melanoma, 103%; in the assay with SK-MEL-2 melanoma it was 102%; in the assay with EKVX NSCLC it was 96.8%; in the assay with SN12C renal, 104%. In addition, the growth was 87.2% with UO-31 renal; 97.5% in the assay on TK-10 renal; 106% in the assay on ACHN renal; 93.9% in the assay on CAKI-1 renal; 102% in the assay with A498 renal; 105% with CCRF-CEM leukemia. The growth in the assay with MOLT-4 leukemia is 94.6%.
Consider `COc1cc(NC(N)=NCCC(C)(C)Oc2ccc(C(F)(F)F)cc2)ncc1C#N`, for which the growth with HCT-15 colon is -70.7% (active); with HT29 colon, -79.4% (active); in the assay with U251 CNS, -98.2% (active); in the assay on PC-3 prostate, 13.4%; in the assay with SK-MEL-5 melanoma, -95.8% (active); in the assay with UACC-62 melanoma it was -51.8% (active). Also, the growth with LOX IMVI melanoma is -97.2% (active); in the assay on SK-MEL-28 melanoma, -79.2% (active); in the assay with SK-MEL-2 melanoma, -38.5% (active); in the assay with EKVX NSCLC it was 27.1%; in the assay on SN12C renal, -90.3% (active); in the assay on UO-31 renal, -23.5% (active). The growth was -74.2% (active) in the assay with TK-10 renal; 2.74% (active) with ACHN renal; 51.6% in the assay on CAKI-1 renal; 42.8% in the assay with A498 renal; -13.8% (active) in the assay on CCRF-CEM leukemia; -20.8% (active) in the assay with MOLT-4 leukemia.
On to `CCN(CC)CCCNc1nccc2ccc(Cl)cc12`, for which the growth in the assay on HCT-15 colon was 104%; in the assay with HT29 colon, 96.9%; in the assay with U251 CNS, 96.8%; in the assay with PC-3 prostate it was 73.6%; with SK-MEL-5 melanoma, 99.3%; in the assay with UACC-62 melanoma it was 108%. Further, the growth is 94.7% in the assay with LOX IMVI melanoma; 114% in the assay on SK-MEL-2 melanoma; 103% in the assay on EKVX NSCLC; 99.6% with SN12C renal; 94.7% with UO-31 renal; 99.8% with TK-10 renal. Moreover, the growth with ACHN renal was 112%; in the assay with CAKI-1 renal, 108%; in the assay with A498 renal it was 97.9%; in the assay on CCRF-CEM leukemia it was 93.1%; in the assay on MOLT-4 leukemia it was 103%.
With `Cc1ccc(S(=O)(=O)n2cc(C(=O)C(=O)N3CCOCC3)c3ccccc32)cc1`, the growth was 96.6% with HCT-15 colon; 104% with SNB-75 CNS; 99.5% in the assay with SNB-19 CNS; 93.8% with U251 CNS; 67.5% in the assay with PC-3 prostate; 88.1% in the assay with SK-MEL-5 melanoma. Besides, the growth with UACC-62 melanoma was 68.1%; in the assay on LOX IMVI melanoma it was 83.9%; in the assay on SK-MEL-28 melanoma, 117%; in the assay with SK-MEL-2 melanoma it was 97%; with EKVX NSCLC, 88%; with SN12C renal, 87.8%. The growth with UO-31 renal was 59.7%; with TK-10 renal, 94.6%; with ACHN renal, 83.9%; with CAKI-1 renal it was 80.1%; with A498 renal, 118%; in the assay on CCRF-CEM leukemia it was 93.6%. In the assay with MOLT-4 leukemia, the growth is 81.5%.
Regarding `CCN(CC)CCCC(C)Nc1c2ccc(Cl)cc2nc2cc(OC)c(OC)cc12` (stereo unspecified), the growth in the assay on HCT-15 colon was -22.4% (active); in the assay on HT29 colon, -23.8% (active); in the assay on U251 CNS, 16.2%; in the assay with PC-3 prostate, 16.5%; with SK-MEL-5 melanoma, 45.3%; with UACC-62 melanoma, -38% (active). For the same molecule, the growth with LOX IMVI melanoma is -53.3% (active); with SK-MEL-28 melanoma, -74.7% (active); with SK-MEL-2 melanoma, 48%; in the assay on EKVX NSCLC, 53.7%; in the assay with SN12C renal it was 34.3%; with UO-31 renal it was -41% (active). In addition, the growth was 2.47% (active) in the assay on TK-10 renal; -76.2% (active) in the assay with ACHN renal; 9.87% (active) in the assay with CAKI-1 renal; 54.6% in the assay with A498 renal; 15.5% in the assay with CCRF-CEM leukemia; -8.8% (active) in the assay with MOLT-4 leukemia.
As to `CC(=O)OC[C@]12CC[C@H]3[C@@H](C[C@H]4O[C@]45CC=CC(=O)[C@]35C)[C@]1(O)CC[C@@]2(O)[C@@](C)(O)C1CC(C)=C(C)C(=O)O1` (stereo partly specified), the growth with HCT-15 colon is 0% (active); in the assay with HT29 colon, -21.2% (active); in the assay with U251 CNS it was -14.5% (active); with PC-3 prostate, 2.94% (active); with UACC-62 melanoma, -71.1% (active); in the assay with LOX IMVI melanoma it was -74.9% (active). The growth was -49.9% (active) in the assay with SK-MEL-28 melanoma; -22.6% (active) in the assay with SK-MEL-2 melanoma; -14.1% (active) with EKVX NSCLC; -39.2% (active) in the assay with SN12C renal; -18.5% (active) in the assay on UO-31 renal; -55% (active) in the assay on TK-10 renal. In addition, the growth is -64.1% (active) with ACHN renal; -63.7% (active) in the assay on CAKI-1 renal; -76.2% (active) in the assay with A498 renal; -8.89% (active) in the assay with CCRF-CEM leukemia; 7.75% (active) in the assay on MOLT-4 leukemia.
As to `Cc1nc2ncccc2nc1Nc1ccc(S(=O)(=O)Nc2ccccn2)cc1`, the growth in the assay on HCT-15 colon is 123%; in the assay with HT29 colon, 121%; with U251 CNS, 94.4%; in the assay on PC-3 prostate, 88.1%; with SK-MEL-5 melanoma it was 99%; with UACC-62 melanoma, 89.4%. Moreover, the growth in the assay on LOX IMVI melanoma is 85.1%; with SK-MEL-28 melanoma, 101%; in the assay on SK-MEL-2 melanoma it was 104%; in the assay with EKVX NSCLC, 98%; in the assay on SN12C renal, 93.7%; in the assay with UO-31 renal, 61.5%. Further, the growth in the assay with TK-10 renal was 106%; with ACHN renal, 95.2%; in the assay with CAKI-1 renal, 82.6%; with A498 renal, 104%; with CCRF-CEM leukemia it was 107%; in the assay on MOLT-4 leukemia, 91.9%.
Turning to `OCCCCCCNc1ncnc2cc(Cl)ccc12`, the growth with HCT-15 colon is 101%; with HT29 colon it was 99%; in the assay on U251 CNS, 96.8%; in the assay on PC-3 prostate, 80.7%; in the assay on SK-MEL-5 melanoma, 94.1%; in the assay on UACC-62 melanoma, 102%. Moreover, the growth with LOX IMVI melanoma is 88.1%; in the assay with SK-MEL-28 melanoma, 116%; in the assay with SK-MEL-2 melanoma, 100%; with EKVX NSCLC, 105%; in the assay with SN12C renal it was 99.9%; in the assay with UO-31 renal, 69.7%. Moreover, the growth was 94.1% in the assay with TK-10 renal; 102% in the assay with ACHN renal; 90.3% in the assay on CAKI-1 renal; 104% with A498 renal; 78.2% with CCRF-CEM leukemia; 84.5% in the assay with MOLT-4 leukemia.
`COc1ccc(/C=C2/C(=O)NC(SCC(=O)N3CCN(c4cc5c(cc4F)c(=O)c(C(=O)O)cn5C4CC4)CC3)=NC2N)cc1OC` (stereo unspecified): the growth was 98.9% in the assay on HCT-15 colon; 112% in the assay on HT29 colon; 102% in the assay on U251 CNS; 99.2% in the assay with PC-3 prostate; 104% in the assay with SK-MEL-5 melanoma; 102% in the assay with UACC-62 melanoma. Besides, the growth was 103% in the assay with LOX IMVI melanoma; 105% in the assay with SK-MEL-28 melanoma; 111% in the assay with SK-MEL-2 melanoma; 87.6% with EKVX NSCLC; 104% in the assay with SN12C renal; 86.9% in the assay on UO-31 renal. The growth was 112% with TK-10 renal; 104% in the assay on ACHN renal; 107% in the assay with A498 renal; 99.4% in the assay with CCRF-CEM leukemia; 109% in the assay on MOLT-4 leukemia.
